Source: PubChem (National Center for Advancing Translational Sciences (NCATS))
Sampled rows, rich in hits. Any-hit rate of the full collection: about 3.3%.
Sm TGR block: qHTS Assay for the Inhibitors of Schistosoma Mansoni Peroxiredoxins | Schistosoma mansoni thioredoxin glutathione reductase (TGR), Q962Y6 | purified TGR, DTNB reduction, TNB absorbance 405 nm | Potency, µM (doses to about 114 µM), for the others: top-dose activity change, negative = inhibition, usual class: inhibitors | 3% of 360,000 active | AID 485364, 2010; note: nearly all actives have a fitted effect of over 60% in size
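First, TGR (20 nM dispensed) and NADPH were mixed with compound. Second, a 15 min room-temperature incubation followed. Third, further NADPH and then DTNB were added to start the reaction. Finally, TNB absorbance was monitored kinetically.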
AmpC inh detg: qHTS Inhibitors of AmpC Beta-Lactamase (assay with detergent); P00811; AmpC hydrolysis of nitrocefin, absorbance 480 nm, 0.01% Triton; Potency, µM (series often up to 114 µM), for inactives: top-dose activity change, negative = inhibition, usual class: inhibitors; 0.041% of 370,000 active; AID 485294, 2010;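 note: 0% = no-compound wells and -100% = no-enzyme wells; nearly all actives have a fitted effect of over 25% in size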
Target sequence (P00811 whole entry, looked up): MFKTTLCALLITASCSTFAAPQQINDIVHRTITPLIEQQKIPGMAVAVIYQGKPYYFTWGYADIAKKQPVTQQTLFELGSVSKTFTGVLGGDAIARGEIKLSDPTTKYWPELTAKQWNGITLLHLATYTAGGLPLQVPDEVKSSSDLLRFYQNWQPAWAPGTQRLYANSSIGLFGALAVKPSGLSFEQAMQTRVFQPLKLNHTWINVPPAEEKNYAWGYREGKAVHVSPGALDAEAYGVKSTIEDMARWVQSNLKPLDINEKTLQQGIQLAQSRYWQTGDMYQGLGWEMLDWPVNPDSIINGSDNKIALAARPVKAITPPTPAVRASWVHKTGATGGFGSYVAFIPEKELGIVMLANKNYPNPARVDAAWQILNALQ
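20 mM phosphate pH 7.0 + 0.01% (detergent screen) or 0.0001% Triton X-100; 5.3 nM AmpC reagent; cpd preinc 15 min RT; nitrocefin (800 uM stock) to start; A480 q20 s × 4 min; Activity was normalised to no-enzyme and no-compound control wells.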
AmpC no deterg: qHTS Inhibitors of AmpC Beta-Lactamase (assay without detergent); Potency, µM (top dose mostly 57.1 µM), for inactives: at the highest dose activity change, negative = inhibition, hits mostly inhibitors; AmpC nitrocefin hydrolysis, absorbance 480 nm, 0.0001% Triton; 0.52% of 330,000 active; AID 485341, 2010; P00811;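 note: plate controls were no compound for no effect and no enzyme for full effect; nearly all actives have a fitted effect of over 20% in size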
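AmpC (5.3 nM in the dispensed reagent) in 20 mM phosphate pH 7.0 with 0.01% (detergent screen) or 0.0001% Triton X-100 was preincubated with compounds for 15 min at room temperature. Nitrocefin was then added from an 800 uM solution, and hydrolysis was followed at 480 nm.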
An asterisk follows results filed as active; ? = inconclusive; nt = not tested or not shown; [ ] = remark or other dose. Calls come from the whole dose curve; as a rule, active = well fitted curve in the direction sought with a large enough effect; inconclusive = small, poorly fitted or top-dose-only effect, or another doubt; inactive = no such curve, though single readings can be large; an effect the other way counts as inactive or inconclusive. Unless noted, % is set by controls: 0 for no effect and ±100 for the full control effect; potency is the fitted concentration of half-maximal effect.

SMILES	Sm TGR block	AmpC inh detg	AmpC no deterg
COc1ccc(C(=O)NC(=S)Nc2cccnc2)cc1[N+](=O)[O-]	16µM*	-13%	-13%[11.4 µM]
Cc1oc(-c2ccc(C(=O)Nc3ccc(F)cc3F)cc2)nc1COc1ccccc1	-1%	30%	nt
CCN(CC)Cc1c(C(=O)N2CCc3ccccc3C2)nc2ccc(Cl)cn12	-30%	-12%	41%
CCC(C(=O)Nc1cc(C(F)(F)F)ccc1Cl)n1nc(C)c2sc3ccccc3c2c1=O (configuration not stated)	4%	8%	nt
Cc1ccc(NC(=O)COC(=O)CCc2c[nH]c(=O)[nH]2)cc1	32µM*	-10%	-8%
Cc1ccc(NC(=O)C2(C)Cc3ccccc3C(=O)O2)c(C)c1 (configuration not stated)	14%	14%	nt
CCC(=O)N1CCc2cc(Br)cc(S(=O)(=O)N(CC)Cc3ccccc3)c21	5%	6%	nt
Cc1ccc(N2C(=O)CC(N3CCc4ccccc43)C2=O)cc1Cl (configuration not stated)	7%	4%	-14%
O=[N+]([O-])c1ccc(Sc2nnnn2-c2ccccc2)c(Cl)c1	?	-7%	-25%
CC(C)c1ccc(NC(=O)C2CCN(S(=O)(=O)c3cccc4nsnc34)CC2)cc1	5%	2%	nt
CCOc1ccc(C2c3c(oc4ccc(C)cc4c3=O)C(=O)N2CCCN(C)C)cc1OC (configuration not stated)	-4%	5%	nt
Cc1cc(C)c(NC(=O)c2cc(CN3CCOCC3)on2)c(C)c1	-1%	-3%	nt
CN(C)c1ccc(C(CC(=O)O)NC(=O)c2ccc(Cl)cc2)cc1 (configuration not stated)	32µM*	?	-16%
CC1CCN(c2nc3c(S(=O)(=O)c4cccc(Cl)c4)nnn3c3ccsc23)CC1	33%	-15%	nt
O=C1CCCc2cc(S(=O)(=O)NCC3CCC(C(=O)Nc4ccc(Cl)cc4)CC3)ccc2N1 (configuration not stated)	8%	-8%	nt
CC(=O)N1CCc2cc(CNS(=O)(=O)c3ccc(F)cc3)ccc21	3%	14%	nt
COc1ccc(OC)c(CNC(=O)c2nn(-c3ccc(OC)c(Cl)c3)c(=O)c3c2c2ccccc2n3C)c1	5%	7%	nt
COc1ccc(C(=O)Cn2c(C)nc([N+](=O)[O-])c2Br)cc1	2.5µM*	2%	-12%
CCCCOc1ccc(C(=O)N(Cc2ccc(C(C)C)cc2)C2CCS(=O)(=O)C2)cc1 (configuration not stated)	-2%	?	nt
Cc1cc(C(=O)N/N=C/c2cn[nH]c2-c2ccccc2)cs1	-1%	7%	-46%
C=Cc1ccc(Cn2c(C(=O)O)c(CNCc3cc(OC)ccc3OC)c3ccc(C)cc32)cc1	3%	12%	nt
CC(=O)C1=C(O)C(=O)N(CCc2c[nH]c3ccccc23)C1c1ccc(C)cc1 (configuration not stated)	7%	-2%	-34%
Cc1ccc(SC(CC(=O)c2ccc(C)cc2)C(=O)O)cc1 (configuration not stated)	13µM*	-6%	-24%
COc1ccc(C[C@H]2CN3C(=NC[C@H]3Cc3ccccc3)N2CCNC(=O)c2ccc(C)c(Br)c2)cc1	-22%	-3%	150%
Cc1ccc(CNC(=O)c2oc3ccc(S(=O)(=O)N4CCC(C)CC4)cc3c2C)cc1	0%	0%	nt
SMILES	Sm TGR block	AmpC inh detg	AmpC no deterg
Cc1c(NC2(c3nnnn3-c3ccc(Br)cc3)CCCCC2)c(=O)n(-c2ccccc2)n1C	3%	3%	59%
CCc1ccccc1NC(=O)C(=O)NCC(c1cccnc1)N1CCN(c2ccccc2F)CC1 (configuration not stated)	-4%	3%	nt
CCOc1ccc2c(c1)n([O-])c1c([n+]2=O)CCCC1	5.6µM*	6%	-21%
CC1=C(C(=O)Nc2ccc(C)c(C)c2)C2(CCCCCC2)OC1=O	0%	8%	nt
O=c1c2ccccc2sn1-c1cc(S(=O)(=O)N2CCOCC2)ccc1N1CCOCC1	25µM*	?	134%
C/C(=N\Nc1ccc([N+](=O)[O-])cc1)c1ccc(N)cc1	-36%	-11%	-28%
O=C(Nc1cccc2nsnc12)c1ccc(-c2cccc(Cl)c2)o1	6.3µM*	?	-51%
C=CCNC(=S)NNC(=O)c1ccc(C)c(Cl)c1	nt	6%	-16%
CC(C)c1ccc(Nc2ncnc3c2c(-c2ccccc2)cn3-c2ccccc2)cc1	5%	3%	nt
Cc1ccc(N2C(=O)C(Cl)=C(Nc3c(C)n(C)n(-c4ccccc4)c3=O)C2=O)cc1	8.9µM*	2%	?
Cc1ccc(CS(=O)(=O)Cc2ccc(C(=O)NCc3ccccn3)o2)cc1	40µM*	-1%	1%
Cc1cc(C)cc(NC(=O)C2CCN(S(=O)(=O)c3cccc(-c4noc(C)n4)c3)CC2)c1	-2%	3%	nt
COC(=O)c1nonc1NCn1nnc2ccccc21	?	1%	-16%
CCN(CC)C(=O)Cn1cc(SCC(=O)Nc2cccc(C)c2)c2ccccc21	1%	18%	nt
COC(=O)c1ccc(CN(c2ccc(C(=O)O)c(O)c2)S(=O)(=O)c2ccc(Cl)c([N+](=O)[O-])c2)cc1	-30%	-4%	7.9µM*
O=C1OC(c2ccc(Cl)cc2)=C/C1=C/c1cccnc1	-5%	-9%	42%
O=C(O)c1ccc(Nc2cc(Cl)c3nonc3c2[N+](=O)[O-])cc1	0.32µM*	1%	-24%
O=C1CC(=O)Nc2cc(S(=O)(=O)N3CCN(c4ccc([N+](=O)[O-])cc4)CC3)ccc2N1	11µM*	1%	-49%
COc1ccc(NC(=O)CSc2nnc(-c3ccccc3Cl)n2Cc2ccco2)c(OC)c1	35µM*	8%	41%
CC(C)CC(=O)NC1(C(F)(F)F)C(=O)Nc2c1c(=O)[nH]c(=O)n2-c1ccccc1 (configuration not stated)	6%	14%	nt
Cc1ccc(C(=O)CSc2nnc(-c3ccco3)n2Cc2ccccc2)cc1	-13%	?	14%
Cc1oc(-c2ccc(Cl)cc2)nc1CS(=O)CC(=O)NCCCN(C)C1CCCCC1 (configuration not stated)	0%	1%	nt
O=C(CNC(=O)c1ccccc1F)N/N=C\C=C\c1ccccc1	22µM*	-5%	-16%
CCOc1ccccc1C1C(C(=O)Nc2ccccc2)=C(C)Nc2c(C(=O)Nc3ccc(F)cc3)cnn21 (configuration not stated)	-5%	-5%	nt
O=C(Nc1nc2c(s1)COc1ccccc1-2)c1cccs1	-13%	?	-57%
SMILES	Sm TGR block	AmpC inh detg	AmpC no deterg
O=C(/C=C/c1ccco1)Nc1scc(-c2ccccc2)c1C(=O)O	8.9µM*	0%	-37%
COC(=O)c1ccccc1NC1CC(=O)N(c2c(C)cccc2C)C1=O (configuration not stated)	7.1µM*	-16%	-7%
COCC(C)NC(=S)Nc1ccccc1[N+](=O)[O-] (configuration not stated)	40µM*	3%	-37%
COc1ccc(N(C(=O)CCl)C(C(=O)NCCc2ccccc2)c2cccs2)cc1Cl (configuration not stated)	10µM*	-7%	1%
Cc1ccccc1C(=O)Nc1cccc(C(=O)OCc2cc(=O)n3c(C)csc3n2)c1	-9%	-3%	nt
C/C=C\C=C/C(=O)Nc1cccc(C2=NOC3(C2)C[C@@H](C(N)=O)N(C(=O)[C@H]2CCC(=O)N2)C3)c1 (some centres not stated)	3.5µM*	-1%	37%
